From PubChem BioAssay (Tox21)
Records with an inconclusive call do not appear. Calls of active or inactive are those of the source. Unless noted, calls come from the whole dose curve.

How the values were obtained:
[1] = Nuclear factor erythroid 2-related factor 2/antioxidant responsive element (Nrf2/ARE) small molecule agonists: qHTS cell viability counter screen in human keratinocytes (AID 1919968; active = well fitted curve in the direction sought with a large enough effect in the repeat runs; an effect the other way counts as inactive or inconclusive; note: nearly all actives have a fitted effect of over 55% in size)
In short: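 In human HaCaT keratinocytes stably expressing an ARE-driven luciferase, compound exposure lasted 23 h at 37 C under 5% CO2. Viable cells are quantified with a protease-based fluorogenic reagent (CellTiter-Fluor) read 1 h after addition.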

[2] = Nuclear factor erythroid 2-related factor 2/antioxidant responsive element (Nrf2/ARE) small molecule agonists: luciferase reporter gene qHTS assay in human keratinocytes (AID 1919969); note: nearly all actives have a fitted effect of over 35% in size
[3] = biological target: Gonadotropin-releasing hormone receptor (Homo sapiens) (UniProt P30968); assay: Human gonadotropin-releasing hormone receptor (GnRHR) small molecule agonists, calcium flux assay in GnRHR-HEK293 cells (AID 1920063); note: nearly all actives have a fitted effect of over 35% in size
In short: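 Intracellular calcium rise is the read-out: engineered human GnRHR HEK293 cells, dye-loaded, are exposed to DMSO-dissolved compounds and fluorescence at Ex/Em 480/540 is tracked for 3 min.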

[4] = biological target: KiSS-1 receptor (Homo sapiens) (UniProt Q969F8); assay: Human kisspeptin (KISS1R) small molecule agonists, calcium flux assay in KISS1R-HEK293 cells (AID 1920064; active = well fitted curve in the direction sought with a large enough effect in the repeat runs; an effect the other way counts as inactive or inconclusive)
In short: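 Concentration-response testing used 15 concentrations in triplicate on human KISS1R-expressing HEK293 cells. Calcium-dependent fluorescence (Ex/Em 480/540) was followed kinetically for 3 min after compound transfer.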

[5] = G protein-coupled receptor (GPCR) small molecule agonists, calcium flux assay: HEK293 wild type cell line counter screen (AID 1920065)
In short: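 Fluorescence intensity signals activation. After overnight (18 h) culture and a 1 h calcium dye load at 37 C, compounds are added by pin tool and the plate read at 480/540 nm for 3 min in 1 s steps.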

[6] = p53 small molecule agonists, cell-based qHTS assay with human liver microsomes (AID 1963577);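 note: p53 response element beta-lactamase reporter cells with liver microsomes plus NADPH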
In short: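 Steps: plate p53RE-bla cells, incubate 5 h at 37 C; add compound in DMSO; add microsomes (0.5 mg/mL final) and NADPH (0.5 mg/mL final); incubate 16 h at 37 C; add LiveBLAzer, 2 h RT; read fluorescence.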

[7] = p53 small molecule agonists, cell-based qHTS assay with rat liver microsomes (AID 1963578)
In short: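 Metabolic activation is supplied by rat liver microsomes with NADPH (each 0.5 mg/mL final). p53RE-bla cells incubate with compound 16 h at 37 C; reporter activity is measured by LiveBLAzer fluorescence.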

[8] = p53 small molecule agonists, cell-based qHTS assay with human liver microsomes: qHTS cell viability counter screen (AID 1963579); note: nearly all actives have a fitted effect of over 45% in size
In short: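 After the 460/530 nm beta-lactamase read, CellTiter-Glo was added to the same wells and luminescence measured after 30 min at room temperature, giving viability of p53RE-bla cells treated 16 h with compounds plus microsomes and NADPH.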

[9] = p53 small molecule agonists, cell-based qHTS assay with rat liver microsomes: qHTS cell viability counter screen (AID 1963580); note: nearly all actives have a fitted effect of over 45% in size
In short: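 After the beta-lactamase ratio was read, CellTiter-Glo was added to the same wells and luminescence measured at 30 min; cells had been treated 16 h at 37 C with compounds, rat liver microsomes and NADPH (0.5 mg/mL final each).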

[10] = p53 small molecule agonists, cell-based qHTS assay: qHTS cell viability counter screen (AID 1963581); note: nearly all actives have a fitted effect of over 45% in size
In short: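 Luminescence from CellTiter-Glo, reflecting ATP content, serves as the cytotoxicity measure; it is taken after the 2 h reporter substrate step in HCT-116 p53RE-bla cells dosed for 16 h at 37 C.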

[11] = p53 small molecule agonists, cell-based qHTS assay (AID 1963582; active = well fitted activation curve with a large enough effect in the signal ratio in the repeat runs, not every such curve was filed as active; the % refers to the signal ratio)
In short: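 After plating, p53RE-bla cells sat 5 h in the incubator; compounds or DMSO vehicle were pinned in; a 16 h incubation at 37 C followed; FRET substrate was added and, 2 h later at RT, fluorescence was measured.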

[12] = biological target: 5-hydroxytryptamine receptor 2A (Homo sapiens) (UniProt P28223); assay: 5-hydroxytryptamine receptor 2A (HTR2A) small molecule antagonists, cell-based qHTS assay (AID 1963586); note: nearly all actives have a fitted effect of over 45% in size
In short: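 CHO cells stably expressing human HTR2A were plated for 18 h at 37 C, then loaded with calcium dye for 1 h. Compounds were preincubated 5 min at room temperature before DOI (4 nM solution) was added. Kinetic fluorescence was read for 3 min.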

[13] = biological target: 5-hydroxytryptamine receptor 2A (Homo sapiens) (UniProt P28223); assay: 5-hydroxytryptamine receptor 2A (HTR2A) small molecule agonists, cell-based qHTS assay (AID 1963587); note: nearly all actives have a fitted effect of over 30% in size
In short: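 CHO cells stably expressing human HTR2A, plated 18 h, loaded with calcium dye 1 h at 37 C. Agonist mode: compounds added and intracellular calcium fluorescence recorded kinetically for 2 min at 1 sec intervals.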

[14] = biological target: Muscarinic acetylcholine receptor M1 (Homo sapiens) (UniProt P11229); assay: Cholinergic receptor muscarinic 1 (CHRM1) small molecule antagonists, cell-based qHTS assay (AID 1963588); note: nearly all actives have a fitted effect of over 40% in size
In short: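 Compounds were tested at 15 concentrations in three independent runs. Dye-loaded CHRM1-CHO cells were exposed 5 min at room temperature before stimulation by acetylcholine added at 50nM. Intracellular calcium was read kinetically on FDSS for 3 min.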

[15] = biological target: Muscarinic acetylcholine receptor M1 (Homo sapiens) (UniProt P11229); assay: Cholinergic receptor muscarinic 1 (CHRM1) small molecule agonists, cell-based qHTS assay (AID 1963589); note: nearly all actives have a fitted effect of over 35% in size
In short: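 Fluorescent calcium dye reports M1 activation in stably transfected CHO cells. Compounds, 15 concentrations, added after 1 h dye loading at 37 C; kinetic reading at 1 sec intervals.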

[16] = cAMP Responsive Elements (CRE) small molecule agonists, cell-based qHTS assay (AID 1963590)
In short: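 Compound exposure lasted 3 h at 37 C/5% CO2 in CRE-bla HEK 293T cells grown in assay medium with 10% dialyzed FBS and 25 mM HEPES. Reporter signal came from LiveBLAzer B/G FRET substrate, 2 h, room temperature.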

[17] = cAMP Responsive Elements (CRE) small molecule antagonists, cell-based qHTS assay (AID 1963591; active = well fitted inhibition curve with a large enough effect in the signal ratio in the repeat runs, not every such curve was filed as active; the % refers to the signal ratio)
In short: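 Stimulation used NKH477 at a final 0.25 uM for 3 h in compound-treated CRE-bla HEK293T cells, seeded 18 h beforehand. Reporter activity was measured with LiveBLAzer B/G FRET substrate after 2 h at room temperature.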

[18] = biological target: Beta-2 adrenergic receptor (Homo sapiens) (UniProt P07550); assay: Adrenergic beta2 receptor (ADRB2) small molecule antagonists, cell-based qHTS assay (AID 1963592); note: series mostly up to about 92 µM; nearly all actives have a fitted effect of over 50% in size
In short: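 Assay format: CHO-ADRB2 cells, 18-20hr seeding at 37C/5% CO2, then compound plus 1nM isoproterenol agonist mix for 0.5hr RT. Homogeneous time-resolved fluorescence cAMP detection after 1hr, expressed as 665/615 nm ratio.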

[19] = biological target: D(2) dopamine receptor (Homo sapiens) (UniProt P14416); assay: Dopamine D2 receptor (DRD2) small molecule agonists, cell-based qHTS assay (AID 1963594); note: nearly all actives have a fitted effect of over 35% in size
In short: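 HEK293 cells stably expressing human DRD2, pre-treated with PDE inhibitor Ro20-1724 (0.1 mM final) and compound 10 min at room temperature, then stimulated with NKH477 (200nM […]) for 30 min. cAMP read by HTRF (665/620 nm).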

[20] = biological target: D(2) dopamine receptor (Homo sapiens) (UniProt P14416); assay: Dopamine D2 receptor (DRD2) small molecule antagonists, cell-based qHTS assay (AID 1963595; active = well fitted inhibition curve with a large enough effect in the signal ratio in the repeat runs, with a control signal flat; the % refers to the signal ratio)
In short: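 Antagonist mode in DRD2-HEK293 cells: after compound addition with 0.1 mM Ro20-1724, cells received quinpirole (12 nM) and NKH477 (200 nM) for 30 min at room temperature; HTRF cAMP read after 1 h detection.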

Measured: Potency

Chain of D(2) dopamine receptor (Homo sapiens) (P14416 whole entry, looked up): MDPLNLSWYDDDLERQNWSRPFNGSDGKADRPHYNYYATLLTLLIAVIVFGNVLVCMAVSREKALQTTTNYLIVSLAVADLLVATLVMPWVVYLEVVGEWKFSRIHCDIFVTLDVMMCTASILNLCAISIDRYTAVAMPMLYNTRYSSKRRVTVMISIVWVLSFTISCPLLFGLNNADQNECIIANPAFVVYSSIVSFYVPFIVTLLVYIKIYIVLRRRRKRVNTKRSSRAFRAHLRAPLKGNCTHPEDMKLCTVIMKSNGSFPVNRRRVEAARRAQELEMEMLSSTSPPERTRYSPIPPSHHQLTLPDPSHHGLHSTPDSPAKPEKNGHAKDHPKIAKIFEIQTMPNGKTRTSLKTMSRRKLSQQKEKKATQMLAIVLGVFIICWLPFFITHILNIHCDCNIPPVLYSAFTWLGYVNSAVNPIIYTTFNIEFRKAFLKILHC
Chain of KiSS-1 receptor (Homo sapiens) (Q969F8 whole entry, looked up): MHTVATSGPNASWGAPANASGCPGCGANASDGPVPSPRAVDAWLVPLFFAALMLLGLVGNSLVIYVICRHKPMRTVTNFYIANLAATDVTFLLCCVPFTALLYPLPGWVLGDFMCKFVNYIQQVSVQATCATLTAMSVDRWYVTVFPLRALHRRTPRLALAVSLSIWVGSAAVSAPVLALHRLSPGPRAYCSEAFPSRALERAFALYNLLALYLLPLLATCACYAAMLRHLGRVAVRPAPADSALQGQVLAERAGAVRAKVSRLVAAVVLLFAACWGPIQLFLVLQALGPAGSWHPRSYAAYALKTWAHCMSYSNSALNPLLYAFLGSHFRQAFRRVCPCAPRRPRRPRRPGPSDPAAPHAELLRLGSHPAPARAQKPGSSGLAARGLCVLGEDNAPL
Chain of Gonadotropin-releasing hormone receptor (Homo sapiens) (P30968 whole entry, looked up): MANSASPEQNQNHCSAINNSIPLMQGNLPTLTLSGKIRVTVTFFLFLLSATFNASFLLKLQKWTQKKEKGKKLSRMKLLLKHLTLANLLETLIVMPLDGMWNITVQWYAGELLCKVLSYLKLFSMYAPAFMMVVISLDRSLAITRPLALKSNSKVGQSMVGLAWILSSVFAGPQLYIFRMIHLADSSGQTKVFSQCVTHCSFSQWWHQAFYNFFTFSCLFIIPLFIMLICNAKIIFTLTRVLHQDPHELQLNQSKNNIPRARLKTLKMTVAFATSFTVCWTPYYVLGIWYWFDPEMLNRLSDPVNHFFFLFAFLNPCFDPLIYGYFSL
Chain of Muscarinic acetylcholine receptor M1 (Homo sapiens) (P11229 whole entry, looked up): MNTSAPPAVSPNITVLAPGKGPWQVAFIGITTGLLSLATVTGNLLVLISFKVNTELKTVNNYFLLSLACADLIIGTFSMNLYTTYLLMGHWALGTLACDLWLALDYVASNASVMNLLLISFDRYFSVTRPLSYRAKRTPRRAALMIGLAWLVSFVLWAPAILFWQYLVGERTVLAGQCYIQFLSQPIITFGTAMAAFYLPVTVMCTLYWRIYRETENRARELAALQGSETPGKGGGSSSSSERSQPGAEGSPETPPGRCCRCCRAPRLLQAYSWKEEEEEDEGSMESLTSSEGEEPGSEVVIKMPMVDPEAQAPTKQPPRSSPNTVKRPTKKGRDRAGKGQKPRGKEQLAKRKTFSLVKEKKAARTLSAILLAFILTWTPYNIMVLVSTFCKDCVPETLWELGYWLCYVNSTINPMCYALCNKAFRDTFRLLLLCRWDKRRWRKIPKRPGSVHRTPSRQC
Chain of Beta-2 adrenergic receptor (Homo sapiens) (P07550 whole entry, looked up): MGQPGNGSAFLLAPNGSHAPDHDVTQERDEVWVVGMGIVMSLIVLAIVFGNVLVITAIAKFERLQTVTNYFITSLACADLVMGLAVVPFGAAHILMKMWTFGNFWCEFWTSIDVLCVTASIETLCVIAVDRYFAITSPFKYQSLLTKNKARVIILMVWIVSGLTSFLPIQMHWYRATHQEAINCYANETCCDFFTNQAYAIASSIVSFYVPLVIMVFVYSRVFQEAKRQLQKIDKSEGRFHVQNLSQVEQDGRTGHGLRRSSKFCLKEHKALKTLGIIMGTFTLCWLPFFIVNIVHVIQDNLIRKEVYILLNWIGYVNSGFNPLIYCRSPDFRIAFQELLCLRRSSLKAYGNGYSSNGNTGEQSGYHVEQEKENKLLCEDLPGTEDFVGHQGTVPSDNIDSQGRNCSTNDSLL
Chain of 5-hydroxytryptamine receptor 2A (Homo sapiens) (P28223 whole entry, looked up): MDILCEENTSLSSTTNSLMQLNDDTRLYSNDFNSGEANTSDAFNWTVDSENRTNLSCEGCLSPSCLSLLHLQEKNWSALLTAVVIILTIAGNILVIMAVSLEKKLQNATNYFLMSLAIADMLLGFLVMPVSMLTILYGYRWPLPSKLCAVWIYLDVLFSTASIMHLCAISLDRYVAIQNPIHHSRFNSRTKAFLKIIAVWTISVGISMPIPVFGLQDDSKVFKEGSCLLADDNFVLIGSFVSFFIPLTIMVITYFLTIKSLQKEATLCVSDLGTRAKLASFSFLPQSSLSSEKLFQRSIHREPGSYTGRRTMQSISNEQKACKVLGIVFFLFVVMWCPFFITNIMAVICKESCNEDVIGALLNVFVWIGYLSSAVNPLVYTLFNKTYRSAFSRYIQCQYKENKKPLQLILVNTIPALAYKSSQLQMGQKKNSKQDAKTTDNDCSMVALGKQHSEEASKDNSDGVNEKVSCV

CC(C)COC(=O)c1ccccc1O
inactive: [1] | [2] | [3] | [4] | [5] | [6] | [7] | [8] | [9] | [10] | [11] | [12] | [13] | [14] | [15] | [16] | [17] | [18] | [19] | [20]

O=C[C@H](O)[C@H](O)[C@H](O)CO
inactive: [1] | [2] | [3] | [4] | [5] | [6] | [7] | [8] | [9] | [10] | [11] | [12] | [13] | [14] | [15] | [16] | [17] | [18] | [19] | [20]

C=C1CC/C=C(\C)CC[C@@H]2[C@@H]1CC2(C)C
inactive: [1] | [2] | [3] | [4] | [5] | [6] | [7] | [8] | [9] | [10] | [11] | [12] | [13] | [14] | [15] | [16] | [17] | [18] | [19] | [20]

CC(C)[C@@H]1CC[C@@H](C)CC1=O
inactive: [1] | [2] | [3] | [4] | [5] | [6] | [7] | [8] | [9] | [10] | [11] | [12] | [13] | [14] | [15] | [16] | [17] | [18] | [19] | [20]

CC1(C)[C@@H]2CC[C@]3(C2)[C@@H]1C(=O)CCC3(C)C
inactive: [1] | [2] | [3] | [4] | [5] | [6] | [7] | [8] | [9] | [10] | [11] | [12] | [13] | [14] | [15] | [16] | [17] | [18] | [19] | [20]

Clc1ccc2c(c1)Nc1ccccc1S2
inactive: [1] | [2] | [3] | [4] | [5] | [6] | [7] | [8] | [9] | [10] | [11] | [12] | [13] | [14] | [15] | [16] | [17] | [18] | [19] | [20]

O=C(O)c1ccc(OCCN2CCCCC2)cc1
inactive: [1] | [2] | [3] | [4] | [5] | [6] | [7] | [8] | [9] | [10] | [11] | [12] | [13] | [14] | [15] | [16] | [17] | [18] | [19] | [20]
